# In PubChem BioAssay (EPA / NIEHS):
# Calls of active or inactive are those of the source. Rule for the calls: active = hit-call score of the fitted dose curve at least 0.9, where 1 is the maximum; inactive = score below 0.9.
# Assay: ATG_Oct_MLP_CIS: Attagene CIS-FACTORIAL HepG2 Assay for human Octamer-Binding Transcription Factor (Oct) (AID 2282993)
# Settings: HepG2 Attagene cis-factorial Oct reporter, mRNA; actives raise or lower the signal
# Method in brief: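 HepG2, transient MRTU transfection, cis promoter elements; 24 h dosing; RT-PCR/CE fluorescence read-out of reporter mRNA; fit both directions vs DMSO.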
Structure (SMILES),outcome,AC50
O=C(O)c1cc(I)cc(I)c1I,inactive,–
C=CCCl,inactive,–
COCCl,inactive,–
COc1ccc(N)cc1,inactive,–
CC1(C)[C@H](/C=C2\CCSC2=O)[C@@H]1C(=O)OCc1coc(Cc2ccccc2)c1,inactive,–
Nc1cccnc1,inactive,–
N#CCC#N,inactive,–
C=CCN=C=S,inactive,–
Brc1ccc(Br)cc1,inactive,–
C[CH2][Hg][S]c1ccccc1C(=O)O,–,2.87 µM (active)
O=S(=O)(F)C(F)(F)C(F)(F)C(F)(F)C(F)(F)F,inactive,–
CCOC(=O)OC1=C(c2cc(C)ccc2C)C(=O)NC12CCC(OC)CC2 (centres undefined),inactive,–
O=C(CCl)Nc1ccccc1,–,8.75 µM (active)
C[C@H]1C(=O)O[C@@H]2CCN3CC=C(COC(=O)[C@](C)(O)[C@]1(C)O)[C@H]23,inactive,–
CCOP(=O)(OCC)SCCSCC,inactive,–
COC(=O)c1cc(Oc2ccc(Cl)cc2Cl)ccc1[N+](=O)[O-],inactive,–
Clc1cc(C(Cl)(Cl)Cl)cnc1Cl,–,15.6 µM (active)
N#Cc1ccccc1Cl,inactive,–
C#CCO,inactive,–
C=CC(=O)OCC(COC(=O)C=C)(COC(=O)C=C)COC(=O)C=C,–,8.16 µM (active)

Structure (SMILES),outcome,AC50
CCCCOC(C)=O,inactive,–
N#Cc1ccncc1,inactive,–
OC[P+](CO)(CO)CO,inactive,–
N#CCCC(Br)(C#N)CBr (centres undefined),–,50 µM (active)
c1csc(-c2ccc(-c3cccs3)s2)c1,–,1.62 µM (active)
OC(Cc1ccccc1Cl)(Cn1cncn1)C1(Cl)CC1 (centres undefined),inactive,–
C=CC(=O)[O][Sn]([CH2]CCC)([CH2]CCC)[CH2]CCC,–,0.348 µM (active)
O=C1C=CC(=O)c2ccccc21,inactive,–
CN(C)c1ccc(N=O)cc1,inactive,–
CCCCCCCCCCCCCCC(Br)C(=O)O (centres undefined),–,161 µM (active)
O=S1(=O)OC(c2cc(Br)c(O)c(Br)c2)(c2cc(Br)c(O)c(Br)c2)c2ccccc21,inactive,–
Cc1ccccc1OP(=O)(Oc1ccccc1)Oc1ccccc1,inactive,–
Brc1c(Br)c(Br)c(Oc2c(Br)c(Br)c(Br)c(Br)c2Br)c(Br)c1Br,inactive,–
COP(=S)(OC)Oc1cc(Cl)c(I)cc1Cl,–,30.7 µM (active)
O=C1c2ccccc2C(=O)C1C(=O)C(c1ccccc1)c1ccc(Cl)cc1 (centres undefined),–,6.7 µM (active)
c1cc[c]([Sb]([c]2ccccc2)[c]2ccccc2)cc1,inactive,–
COc1ccc([N+](=O)[O-])cc1O,inactive,–
O=C(Nc1ccc(Br)cc1)c1cc(Br)cc(Br)c1O,–,5.3 µM (active)
CCCCCCCCCCCCN(C)C,–,54.9 µM (active)
